Potency and affinity values are given separately. Activity calls are given as the source filed them.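 How the source made its calls, unless noted: active means primary screen inhibitor hit that blocks the TRPC4 channel at some tested dose, yielding a dose curve; inactive means the rest.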
These molecules were tested against Short transient receptor potential channel 4 (Mus musculus) (UniProt Q9QUQ5) (assay: TRPC4 positive allosteric modulators, dose response, cell-based, HEK293 TRPC4/mu-opioid, Fluo-4 calcium, EC20 DAMGO (AID 434941;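 active means earlier screen potentiator hit that boosts the TRPC4 ion channel at some dose, with a dose response; inactive means no potentiation, no dose response, or not a prior hit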;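 further: calcium entry triggered by an EC20 dose of DAMGO at the co-expressed mu-opioid receptor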)). Settings: HEK293 TRPC4/mu-opioid cells, Fluo-4 calcium fluorescence; series mostly up to 20 µM.
Chain of Short transient receptor potential channel 4 (Mus musculus) (Q9QUQ5 whole entry, looked up): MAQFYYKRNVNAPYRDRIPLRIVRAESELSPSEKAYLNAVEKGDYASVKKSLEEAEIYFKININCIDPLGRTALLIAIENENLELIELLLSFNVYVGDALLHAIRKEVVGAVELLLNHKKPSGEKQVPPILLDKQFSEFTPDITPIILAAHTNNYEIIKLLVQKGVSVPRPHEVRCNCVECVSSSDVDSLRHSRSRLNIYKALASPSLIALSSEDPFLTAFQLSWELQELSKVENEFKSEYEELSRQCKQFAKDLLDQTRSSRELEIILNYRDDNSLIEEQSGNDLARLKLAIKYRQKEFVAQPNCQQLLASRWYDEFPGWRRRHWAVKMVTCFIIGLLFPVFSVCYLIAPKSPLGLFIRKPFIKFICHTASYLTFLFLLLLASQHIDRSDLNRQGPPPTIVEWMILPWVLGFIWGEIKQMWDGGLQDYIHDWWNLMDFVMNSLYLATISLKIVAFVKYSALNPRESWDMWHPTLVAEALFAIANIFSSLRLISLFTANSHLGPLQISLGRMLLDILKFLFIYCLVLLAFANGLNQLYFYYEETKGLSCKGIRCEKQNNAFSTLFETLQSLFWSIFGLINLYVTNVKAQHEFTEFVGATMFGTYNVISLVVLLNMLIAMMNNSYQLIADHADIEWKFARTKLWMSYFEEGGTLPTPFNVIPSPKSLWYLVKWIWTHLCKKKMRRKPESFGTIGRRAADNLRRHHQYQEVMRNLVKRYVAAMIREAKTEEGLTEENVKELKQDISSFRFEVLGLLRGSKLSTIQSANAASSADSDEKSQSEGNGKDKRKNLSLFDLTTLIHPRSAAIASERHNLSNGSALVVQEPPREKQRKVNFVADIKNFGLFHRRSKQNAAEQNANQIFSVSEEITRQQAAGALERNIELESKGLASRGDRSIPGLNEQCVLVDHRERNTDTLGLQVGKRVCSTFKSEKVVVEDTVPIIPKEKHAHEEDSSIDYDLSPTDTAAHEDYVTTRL

outcome, inactive:
Cc1csc2c(N3CCN(C(=O)Nc4ccc(OC(F)(F)F)cc4)CC3)ncnc12
CN(CCc1ccccn1)C(=S)Nc1cccc(S(=O)(=O)N(C)C)c1
Cc1ccc(NC(=S)NC2CC3CCC(C2)N3Cc2ccco2)c(C)c1 (stereo not drawn)
COc1cc2c(cc1OC)C(C)N(C(=O)C(NC(=O)c1ccccc1)C(C)C)CC2 (stereo not drawn)
O=C(NC1CC1)C1=C[C@H](c2csc3ccccc23)C[C@H](OCc2ccc(CO)cc2)O1
Clc1ccc2nc(N3CCNCC3)nc(-c3ccccc3)c2c1
COc1ccc(C(CNC(=O)/C=C/c2c(Cl)nc3ccccn23)N(C)C)cc1 (stereo not drawn)
CC(=O)n1cc([C@H]2C=C(C(=O)NCc3ccccc3)O[C@@H](OCc3ccc(CO)cc3)C2)c2ccccc21
CCCn1ncc(CN2CCC(n3nccc3NC(=O)CCc3ccccc3)CC2)c1C
CC(=O)NC(CC(=O)NCC(c1ccco1)N(C)C)c1ccccc1 (stereo not drawn)
COc1ccc(C(=O)NNC(=S)NC(=O)c2cccs2)cc1
COCCn1nnnc1C(c1cc2ccc(OC)cc2[nH]c1=O)N1CCN(C2CCCCC2)CC1 (stereo not drawn)
O=C(c1sc2ccccc2c1Cl)N(Cc1ccccc1)C1CCS(=O)(=O)C1 (stereo not drawn)
O=c1c(Cc2ccc(F)cc2)c(O)ccn1CCc1cnc[nH]1

These molecules were tested against Short transient receptor potential channel 4 (Mus musculus) (UniProt Q9QUQ5) (assay: mouse TRPC4 channel inhibitors, dose response, cell-based, HEK293 TRPC4/mu-opioid, Fluo-4 calcium (AID 434942)). Settings: HEK293 TRPC4/mu-opioid cells, DAMGO-evoked Fluo-4 calcium ratio; series mostly up to 20 µM.

outcome, inactive:
NC1=NC2(CCN(Cc3ccccc3)CC2)n2c(nc3ccccc32)N1
COc1ccc(CN2CCC(N(CCc3ccccc3)Cc3ccccc3)CC2)c(OC)c1
CCc1ccc(C(=O)c2cnc3ccc(OC)cc3c2N2CCN(CC)CC2)cc1
S=C(NCCc1cnc[nH]1)NC1CCCC1
O=C(NCc1ccccc1)C1=C[C@H](c2ccccc2)C[C@H](OCc2ccc(CO)cc2)O1
Cc1ccc(OCC(=O)N(C)CCc2ccccn2)cc1
CC(C)(C)C(=O)/C=c1\s/c(=C\c2ccc(-c3ccc([N+](=O)[O-])cc3)o2)c(=O)n1CC(=O)NC(N)=O
NC(=O)C1CCCN(CCc2ccccc2)C1 (stereo not drawn)
Cc1cc2nc3s/c(=C/c4ccc(-c5ccccc5C(=O)O)o4)c(=O)n3c2cc1C
COc1ccc(CNCc2cn(-c3cccc(F)c3)nc2-c2ccc(C)o2)cc1
CN(C)C(CNc1ccc(C(F)(F)F)cn1)c1ccccc1 (stereo not drawn)
CN(C)C(CNC(=O)c1cccc(S(=O)(=O)N(C)C)c1)c1ccccc1 (stereo not drawn)
CCCc1c(O)nc(SCCN(CC)CC)[nH]c1=O
CCC(=O)N1CCc2cc(Br)cc(S(=O)(=O)NCCCN(CC)Cc3ccccc3)c21
Cc1ccc(Cn2c(SCCN3CCCCC3)nc3c2c(=O)n(C)c(=O)n3C)cc1
O=C(O)C1C2C=CC(C2)C1C(=O)N1CCN(C/C=C/c2ccccc2)CC1 (stereo not drawn)
COc1ccc(C)c(NC(=O)NCCc2cnc[nH]2)c1
OCCC1CN(Cc2ccccc2-c2ccco2)CCN1Cc1ccccc1 (stereo not drawn)
COc1ccc(CCN(C)C(=O)C2CCCN(C3CCN(Cc4ccccc4)CC3)C2)cc1OC (stereo not drawn)
CCOc1ccc(S(=O)(=O)Nc2cccc(C(=O)NCC(c3ccccc3)N(C)C)c2)cc1 (stereo not drawn)
Cc1cc(C)cc(NC(=S)N2CCN(c3ncc(C(F)(F)F)cc3Cl)CC2)c1
COc1ccc(C(CNC(=O)c2cccc(Br)c2)N2CCCC2)cc1 (stereo not drawn)
CC(C)n1cnc2c(N(C)c3ccccc3)nc(N(CCN(C)C)Cc3ccccc3)nc21
Cc1cccn2c(CNCCc3ccccn3)c(C(=O)N3CCOCC3)nc12
Cc1ccc(C)c(-n2cc(CNCCCn3cccn3)c(-c3ccccc3)n2)c1
Cc1csc2c(N3CCN(C(=O)Nc4ccc(OC(F)(F)F)cc4)CC3)ncnc12
CN(CCc1ccccn1)C(=S)Nc1cccc(S(=O)(=O)N(C)C)c1
Cc1ccc(NC(=S)NC2CC3CCC(C2)N3Cc2ccco2)c(C)c1 (stereo not drawn)
COc1cc2c(cc1OC)C(C)N(C(=O)C(NC(=O)c1ccccc1)C(C)C)CC2 (stereo not drawn)
O=C(NC1CC1)C1=C[C@H](c2csc3ccccc23)C[C@H](OCc2ccc(CO)cc2)O1
Clc1ccc2nc(N3CCNCC3)nc(-c3ccccc3)c2c1
COc1ccc(C(CNC(=O)/C=C/c2c(Cl)nc3ccccn23)N(C)C)cc1 (stereo not drawn)
CC(=O)n1cc([C@H]2C=C(C(=O)NCc3ccccc3)O[C@@H](OCc3ccc(CO)cc3)C2)c2ccccc21
CCCn1ncc(CN2CCC(n3nccc3NC(=O)CCc3ccccc3)CC2)c1C
CC(=O)NC(CC(=O)NCC(c1ccco1)N(C)C)c1ccccc1 (stereo not drawn)
COc1ccc(C(=O)NNC(=S)NC(=O)c2cccs2)cc1
COCCn1nnnc1C(c1cc2ccc(OC)cc2[nH]c1=O)N1CCN(C2CCCCC2)CC1 (stereo not drawn)
O=C(c1sc2ccccc2c1Cl)N(Cc1ccccc1)C1CCS(=O)(=O)C1 (stereo not drawn)
O=c1c(Cc2ccc(F)cc2)c(O)ccn1CCc1cnc[nH]1

— PubChem BioAssay
